Measured values from the supplement of paper PMC12645437, “Orthogonal IMiD-Degron Pairs Induce Selective Protein Degradation in Cells” (ACS Chemical Biology, 2025).
In all, about 8,300 sequences were measured (“log2 fold change of degron read counts, EGFP-low vs EGFP+ sorted cells (limma voom), compound-induced degradation”: median about -1.1, highest 2% from about 3.2 on). The full list was thinned out, with the highest values kept by preference.

T1: CRBN, Q96SW2
T1 chain: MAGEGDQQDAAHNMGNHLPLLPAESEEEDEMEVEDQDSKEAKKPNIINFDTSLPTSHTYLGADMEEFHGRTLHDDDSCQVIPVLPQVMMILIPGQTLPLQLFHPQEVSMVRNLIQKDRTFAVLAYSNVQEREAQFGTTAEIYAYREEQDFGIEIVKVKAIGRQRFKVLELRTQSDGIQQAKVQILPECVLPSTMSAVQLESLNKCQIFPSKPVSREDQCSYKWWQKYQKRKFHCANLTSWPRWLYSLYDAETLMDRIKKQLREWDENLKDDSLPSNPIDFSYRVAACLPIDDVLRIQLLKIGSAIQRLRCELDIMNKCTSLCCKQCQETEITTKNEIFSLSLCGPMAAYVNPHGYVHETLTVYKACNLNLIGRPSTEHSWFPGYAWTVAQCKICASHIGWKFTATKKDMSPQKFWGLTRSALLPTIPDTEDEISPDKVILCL

B1: 46F_47Y_49N_50Q_52G_53R_54L_55F_67L_, Q9UKT9 (peptide)
chain: FYCNQCGRLFTQKGNLLRHIKL
B2: 46F_47K_49D_50V_52G_53A_54V_55F_67L_, Q9UKT9 (peptide)
chain: FKCDVCGAVFTQKGNLLRHIKL
B3: 46F_47V_49D_50Q_52G_53A_54E_55F_67L_, Q9UKT9 (peptide)
chain: FVCDQCGAEFTQKGNLLRHIKL
B4: 46F_47C_49N_50Q_52G_53A_54S_55F_67L_, Q9UKT9 (peptide)
chain: FCCNQCGASFTQKGNLLRHIKL
B5: 46L_47W_49E_50I_52G_53F_54L_55C_67L_, Q9UKT9 (peptide)
chain: LWCEICGFLCTQKGNLLRHIKL
B6: 46F_47K_49N_50I_52G_53A_54H_55F_67L_, Q9UKT9 (peptide)
chain: FKCNICGAHFTQKGNLLRHIKL
B7: 46F_47Y_49N_50V_52G_53A_54I_55F_67L_, Q9UKT9 (peptide)
chain: FYCNVCGAIFTQKGNLLRHIKL
B8: 46F_47Q_49D_50I_52G_53A_54I_55F_67L_, Q9UKT9 (peptide)
chain: FQCDICGAIFTQKGNLLRHIKL
B9: 46F_47R_49N_50V_52G_53A_54I_55F_67L_, Q9UKT9 (peptide)
chain: FRCNVCGAIFTQKGNLLRHIKL
B10: 46F_47C_49D_50I_52G_53A_54I_55F_67L_, Q9UKT9 (peptide)
chain: FCCDICGAIFTQKGNLLRHIKL
B11: 46F_47F_49P_50V_52G_53A_54I_55F_67L_, Q9UKT9 (peptide)
chain: FFCPVCGAIFTQKGNLLRHIKL
B12: 46F_47K_49D_50I_52G_53A_54I_55F_67L_, Q9UKT9 (peptide)
chain: FKCDICGAIFTQKGNLLRHIKL
B13: 46F_47R_49P_50V_52G_53A_54I_55F_67L_, Q9UKT9 (peptide)
chain: FRCPVCGAIFTQKGNLLRHIKL
B14: 46F_47G_49P_50V_52G_53A_54I_55F_67L_, Q9UKT9 (peptide)
chain: FGCPVCGAIFTQKGNLLRHIKL
B15: 46F_47Q_49N_50V_52G_53A_54I_55F_67L_, Q9UKT9 (peptide)
chain: FQCNVCGAIFTQKGNLLRHIKL
B16: 46F_47V_49P_50V_52G_53A_54I_55F_67L_, Q9UKT9 (peptide)
chain: FVCPVCGAIFTQKGNLLRHIKL
B17: 46F_47Q_49P_50V_52G_53A_54I_55F_67L_, Q9UKT9 (peptide)
chain: FQCPVCGAIFTQKGNLLRHIKL
B18: 46F_47H_49P_50V_52G_53A_54I_55F_67L_, Q9UKT9 (peptide)
chain: FHCPVCGAIFTQKGNLLRHIKL

Molecular target: T1, CRBN, Q96SW2
Test: log2 fold change of degron read counts, EGFP-low vs EGFP+ sorted cells (limma voom), compound-induced degradation; higher = more compound-induced degradation of the degron-EGFP fusion; degrons are variants of IKZF1/3 zinc finger 2; compound dose not given here
Settings: Jurkat, 18 h
[1] = compound: compound 19 (5-tert-butyl-thalidomide)
[2] = compound: compound 22 (5-morpholino-thalidomide)
[3] = compound: compound 33 (diphenyl IMiD analogue)
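Note: pooled lentiviral library of zinc finger degron-EGFP fusions in mCherry-positive Jurkat cells, FACS-sorted after compound exposure, with degron abundance counted by next-generation sequencing.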

Sequence | log2 fold change of degron read counts [1] | log2 fold change of degron read counts [2] | log2 fold change of degron read counts [3] | log2 fold change of degron read counts (compound: thalidomide)
B1 | -1.45 | -2.33 | -2.01 | -1.7
B2 | -3.26 | -3.42 | -3.55 | -2.43
B3 | -3.02 | -2.35 | -2.96 | -1.78
B4 | -1.43 | -1.92 | -0.445 | -1.53
B5 | 1.13 | 1.39 | 1.44 | 0.295
B6 | -1.74 | -2.18 | -2.99 | -1.98
B7 | -0.301 | 0.0156 | -0.132 | -1.44
B8 | -1.32 | 2.34 | 1.7 | 3.47
B9 | -1.97 | -2.04 | -0.492 | -0.595
B10 | -0.218 | 0.0957 | 1.18 | 0.132
B11 | 1.97 | 2.07 | 0.852 | 0.24
B12 | -2.93 | -3.42 | -2.93 | -2.01
B13 | -1.67 | -0.943 | 0.606 | 0.832
B14 | 3.73 | 2.12 | 2.5 | 0.899
B15 | -1.8 | 1.3 | 1.44 | 3.37
B16 | -1.21 | 0.225 | 1.42 | 1.3
B17 | -0.448 | 3.15 | 2.64 | 3.53
B18 | 0.164 | 0.683 | 1.33 | -0.0983
